Source: PubChem
The list is not random: actives were taken first. Their share in the collection is about 2.4%.
D2 PAM-1 = D2 dopamine receptor (human) potentiation; AID 485347; potentiation, % at 10 µM; HEK293 T-REx D2, calcium flux, EC20 dopamine potentiation; P14416; 340,000 tested, 0.34% active;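 active means potentiation over 3 SD above the plate norm, cut at about 30% in these data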; further: 0% is about no effect
Target sequence (P14416 whole entry, looked up): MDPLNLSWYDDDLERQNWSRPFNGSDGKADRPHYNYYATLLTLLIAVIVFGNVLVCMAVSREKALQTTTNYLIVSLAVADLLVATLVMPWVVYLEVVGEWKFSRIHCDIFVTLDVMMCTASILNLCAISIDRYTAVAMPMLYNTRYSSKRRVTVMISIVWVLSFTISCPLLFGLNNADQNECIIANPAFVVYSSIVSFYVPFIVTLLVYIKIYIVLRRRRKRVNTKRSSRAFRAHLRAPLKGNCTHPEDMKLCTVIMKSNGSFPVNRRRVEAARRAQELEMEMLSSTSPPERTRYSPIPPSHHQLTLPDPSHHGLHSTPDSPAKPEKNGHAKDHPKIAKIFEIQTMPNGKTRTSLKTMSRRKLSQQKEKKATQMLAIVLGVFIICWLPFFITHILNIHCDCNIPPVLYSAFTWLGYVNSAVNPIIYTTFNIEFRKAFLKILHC
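Primary screen. Calcium kinetics in induced HEK293 T-REx D2 cells: compound pre-addition 180 s, EC20 dopamine, 180 s more.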
D2 ag-1 = agonists of human D2 dopamine receptor; P14416; HEK293 T-REx D2 cells, calcium flux agonist mode; activation, % at 2 µM; 340,000 tested, 0.53% active;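 active means activation over 3 SD above normal in the single-dose calcium agonist read, cut at about 30% in these data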; further: 0% is about no effect
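Agonism scored from kinetic calcium signal (1 read/sec, 180 s) following compound pin transfer, after a 10 s baseline. Cells: HEK293 Trex line expressing inducible D2 receptor coupled to calcium, dye-loaded after overnight culture at 30 C.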
D2 antagonist = D2 dopamine receptor (human) antagonism | 340,000 tested, 2% active | P14416 | AID 485344 | HEK293 TREx D2 cells, calcium flux, dopamine EC80 | inhibition, % at 10 µM; in the data active means inhibition above about 30%; inactive means below that, where a call was filed; further: 0% is about no effect
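In this primary screen, negative modulation is detected by tracking calcium flux after an EC80 dopamine challenge in inducible HEK293 T-REx D2 cells preexposed to test compound for 180 s.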
D2 PAM-2 = potentiates the human D2 dopamine receptor allosterically | P14416 | potentiation, % (test concentration not listed) | 360,000 tested, 0.23% active | AID 624464 | DiscoveRx D2 beta-arrestin cells, luminescence, 90 min; 100% = 57 uM dopamine signal; in the data active means potentiation above about 50%
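D2 cells co-treated with compound plus 50 nM dopamine (EC20) for 90 min at 37 deg C to detect potentiation. Beta-arrestin recruitment was read as enzyme-fragment luminescence after 1 h at ambient temperature. Full response was set by 57 uM dopamine.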
D2 ag-2 = human D2 receptor agonism in beta-arrestin assay. activation, % (test concentration not listed). DiscoveRx PathHunter D2 beta-arrestin, luminescence, 90 min; 100% = 57 uM dopamine signal. 360,000 tested, 0.084% active. AID 624465; in the data active means activation above about 40%
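Agonist mode: compounds alone added to overnight-plated D2 PathHunter cells for 90 min at 37 C, with 57 uM final dopamine (EC100) defining full response. Beta-arrestin recruitment detected by chemiluminescent reagent, read after 1 h at ambient temperature.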
* = called active by the depositor; x = no result shown.

SMILES	D2 PAM-1	D2 ag-1	D2 antagonist	D2 PAM-2	D2 ag-2
COC(=O)[C@@H](NCc1ccc(OC)c(B(O)O)c1)C(C)C	x	x	x	x	-2
O=C(N/N=C/c1cn(-c2ccccc2)nc1-c1cc2ccccc2o1)c1ccccc1Br	-6	0	-5	-8	-3
CCOc1ccc(C(c2c(O)cc(C)n(CCOC)c2=O)N2CCN(c3ccccc3F)CC2)cc1 (stereo not given)	-4	17	x	x	x
CCOc1nc(NCCC2=CCCCC2)nc(N2CCOCC2)n1	6	0	-15	0	-3
CCOC(=O)c1sc2nc(CSc3ccccc3)nc(N3CCCN(C)CC3)c2c1C	-27	0	53*	-1	-1
COc1ccc(N2CCN(CCCNC(=O)C3CCCN(S(=O)(=O)c4c(C)n[nH]c4C)C3)CC2)cc1 (stereo not given)	22	0	6	-8	-1
COCCNC(=O)c1cc2c(=O)n(C)c3ccccc3c2n1C	0	0	0	2	9
Cc1cc2nc(CCN(C(=S)NCC3CCCO3)C3CCCC3)[nH]c2cc1C (stereo not given)	-4	0	31*	-8	-18
CCOc1cccc2sc(N(CCN(C)C)C(=O)/C=C/c3cccs3)nc12	-23	-1	66*	-32	-3
CCCCNC(=O)c1cc2c(C)cc(C)cc2[nH]1	-24	-2	34*	-23	-2
Cc1cc(-c2nn(-c3ccccc3F)cc2CN2CCC(C(N)=O)CC2)c(C)s1	-19	0	-1	-27	-3
COc1ccccc1NC(=O)Nc1ccc(-n2ccc(C(F)(F)F)n2)cc1	-14	1	71*	-14	1
CC(C)CN1C(=O)C(=O)N(CC(=O)NC(C)CCc2ccccc2)C1=O (stereo not given)	-2	1	52*	19	4
CCCC(=O)Nc1cccc(-c2cn3c(C)csc3n2)c1	-6	0	x	x	x
COC(=O)c1ccc(OCC2c3cc(OC)c(OC)cc3CCN2C(=O)c2ccccc2C)cc1 (stereo not given)	-2	1	x	x	x
COc1ccccc1CC(=O)Nc1ccc2nc(Nc3cccc(C(F)(F)F)c3)cc(C)c2c1	2	-1	x	x	x
Cn1c(=O)n(Cc2ccccc2)c(=O)c2c1nc1n2CCCN1Cc1ccccc1	20	0	1	6	-3
Cc1ccc(CN2CCSc3ccc(C(=O)NC4CCN(Cc5ccccc5)CC4)cc32)cc1	x	0	74*	-13	-5
Cc1ccc(OCCCNCCO)c(Br)c1	-14	1	39*	-29	0
Cc1nc(C)c(C(=O)NCc2ccc(Cl)cc2)o1	-3	1	-18	-13	1
CCc1c(C(=O)N/N=C/c2cn[nH]c2-c2ccc(F)cc2)csc1C	-27	4	71*	10	0
COc1ccccc1N1CCN(CCCCOc2c(OC)cccc2OC)CC1	-28	18	78*	-37	1
Cc1cc(NC(=O)CSc2nc(=O)n3cc(Cl)ccc3n2)no1	x	x	x	-3	-1
CC1CCC2(CC1)NC(=O)c1ccccc1O2 (stereo not given)	32*	1	2	-2	-3
COc1ccc(C2CC(c3ccccc3)=NN2C(=O)COC(=O)c2cc(S(=O)(=O)N3CCOCC3)ccc2Cl)cc1 (stereo not given)	2	2	32*	-11	-1
SMILES	D2 PAM-1	D2 ag-1	D2 antagonist	D2 PAM-2	D2 ag-2
CCn1c(/C=C/N(C(C)=O)c2ccccc2)[n+](CC)c2ccc(Cl)cc21	-1	2	-5	-17	-2
Cc1cc(NC(=O)CCC(=O)N(C2CC2)C2(C(=O)NC3CCCC3)CCC(C)CC2)no1 (stereo not given)	-2	0	37*	-6	-3
COc1ccc(-c2cc(C)nc3c(-c4ccc(OC)c(OC)c4)c(C)nn23)cc1	x	1	x	x	x
CCOC(=O)c1ccccc1NC(=O)c1c(C)oc2ncnc(N3CCOCC3)c12	-8	x	x	x	x
O=[N+]([O-])c1cccc(CN2CCN(c3cccc4[nH]ccc34)CC2)c1	-21	5	42*	-27	-8
COc1cccc(NC(=S)Nc2cc(C)cc(C)n2)c1	8	0	44*	-6	-2
CCOC(=O)c1c(NC(=O)c2cc(=O)c3cc(C)cc(C)c3o2)sc(C)c1C	17	1	x	x	x
COCC(C)Nc1ncnc2c1cnn2-c1ccc(C)c(C)c1 (stereo not given)	5	0	x	x	x
COc1ccccc1C(=O)Nc1ccnn1C1CCN(Cc2cn(C)c3ccccc23)CC1	-23	0	62*	-10	3
O=C(Nc1cccc(F)c1)Nc1c[nH]c(=O)[nH]c1=O	-7	1	12	-5	-3
Cc1cccc(C)c1N1C(=O)c2cccc([N+](=O)[O-])c2C1=O	12	0	12	83*	5
O=C1CC(N2CCC(c3nc4ccccc4s3)CC2)C(=O)N1 (stereo not given)	x	-1	33*	-21	-6
O=C(NCc1ccccc1Cl)c1ccc(CSc2nc3ccncc3[nH]2)cc1	28	-1	-9	2	2
CCN(CC)C(=O)Cn1c(=O)n(-c2ccc(Cl)cc2)c(=O)c2c3c(sc21)CCC3	5	0	x	x	x
CC(C(=O)NCC1CCCCC1)N1CCc2ccccc2C1 (stereo not given)	-19	2	54*	-31	-1
COc1ccccc1CNC(=O)c1cccc2c1C(=O)N(Cc1cccnc1)C2	31*	-1	-12	-1	-6
CN(C)c1ccc(C(CNS(=O)(=O)c2ccc(Cl)cc2)N2CCCC2)cc1 (stereo not given)	-19	-1	x	x	x
COc1ccc(NC(=O)Cn2ccn(-c3ccc(C)c(C)c3)c(=O)c2=O)cc1Cl	5	0	x	x	x
Cc1ccc(C(=O)OC2CCOC2=O)cc1NC(=O)c1ccco1 (stereo not given)	-10	1	35*	2	-1
CCCCN1C(=O)C(O)=C(C(C)=O)C1c1ccccc1 (stereo not given)	-1	-1	-11	9	-1
N=C1/C(=C\c2coc3ccccc3c2=O)C(=O)N=C2SC=CN12	-4	117*	0	-19	-5
COCCn1c(-c2ccccc2)nc(=S)c2c1CC(C)(C)OC2	37*	1	11	29	-2
CCCCN(C(=O)c1ccc2c(c1)OCO2)C1CCS(=O)(=O)C1 (stereo not given)	2	2	-26	0	-3
CCCN1CCC(N(CCc2ccccc2)Cc2ccccc2)CC1	-16	-1	39*	-4	5
NS(=O)(=O)c1ccc(CCNC(=O)CNC(=O)c2ccc(Br)o2)cc1	-25	0	66*	-5	-3
Cn1c(Cc2ccccc2)nnc1SCC(=O)NC1CC1	-1	0	-10	-3	2
O=c1c2ccccc2oc2nc(-c3ccco3)n(CCc3ccccc3)c(=O)c12	3	-1	-5	x	x
